Records with an inconclusive call do not appear. Calls of active or inactive are those of the source. Rule for the calls: active = hit-call score of the fitted dose curve at least 0.9, where 1 is the maximum; inconclusive = response in the unintended direction; inactive = score below 0.9.
molecular target: Sodium channel protein type 1 subunit alpha (Rattus norvegicus) (UniProt P04774); experiment: NVS_IC_rNaCh_site2: NovaScreen (NVS) Ion Channel Assay for rat Sodium Channel, Site 2 (NaCh) (AID 2283322);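 note: hit means loss of radioligand binding signal relative to DMSO so AC50 marks displacement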
Protocol: NVS_IC_rNaCh_site2 is a biochemical, single-readout assay that uses extracted gene-proteins from Rat forebrain membranes in a tissue-based cell-free assay. Measurements were taken 1 hour after chemical dosing in a 48-well plate.NVS_IC_rNaCh_site2 is one of one assay component(s) measured or calculated from the NVS_IC_rNaCh_site2 assay. It is designed to make measurements of radioligand binding, a form of binding reporter, as detected with scintillation counting signals by Filter-based radiodetection technology.Data from the assay component NVS_IC_rNaCh_site2 was analyzed into 1 assay endpoint. This assay endpoint, NVS_IC_rNaCh_site2, was analyzed in the positive analysis fitting direction relative to DMSO as the negative control and baseline of activity. Using a type of binding reporter, loss-of-signal activity can be used to understand changes in the binding as they relate to the gene Scn1a. Furthermore, this assay endpoint can be referred to as a primary readout, because the performed assay has only produced 1 assay endpoint. To generalize the intended target to other relatable targets, this assay endpoint is annotated to the ion channel intended target family, where the subfamily is sodium channel.
Binding assays used specific radioligands (tritiated, iodinated) with non-radioactive competitive displacement ligands in agonist or antagonist protocols (as indicated) and various reference compounds and inhibitors to titrate specific binding to receptors and transporters. Most enzyme assays (CYPs, kinases, phosphatases, proteases, HDACs) used recombinant protein and specific substrates (fluorescence mostly, some colorimetric and radioactive) and inhibitors, followed by a biochemical separation of substrate and product. All assays for the biochemical HTS were initially run in duplicate at a single concentration (10 uM for CYP450 assays and 25 uM for all others). […] Each assay was run with positive and negative controls, and concurrent controls on every plate. The follow-up (secondary) screen tested active chemical-pairs in concentration series, as well as a few additional assays not tested in the primary screen, some selected negative inactives, and several cases re-run in the concentration series for confirmatory purposes.

SMILES	outcome	AC50
CCCCCCCCCCCCCN1CC(C)OC(C)C1 (centres undefined)	inactive	–
CC(C)(C)C(O)(CCc1ccc(Cl)cc1)Cn1cncn1 (centres undefined)	–	25 µM (active)
CCCCCOC(=O)c1ccccc1C(=O)OCCCCC	inactive	–

molecular target: human Serotonin, 5-Hydroxytryptamine Receptor 3 (5HT3), HTR3A (gene 3359) (UniProt P46098); experiment: NVS_LGIC_h5HT3: NovaScreen (NVS) Ligand-Gated Ion Channel Assay for human Serotonin, 5-Hydroxytryptamine Receptor 3 (5HT3) (AID 2283325)
Summary of the method: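 Initially tested at 25 uM in duplicate, then up to 50 uM in concentration-response for actives, compounds competed with a radioligand for HEK293-derived human 5-HT3 receptor. Bound counts were measured by filtration and scintillation at 1 h; loss of signal versus DMSO.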

Sequence of human Serotonin, 5-Hydroxytryptamine Receptor 3 (5HT3), HTR3A (gene 3359) (P46098 whole entry, looked up): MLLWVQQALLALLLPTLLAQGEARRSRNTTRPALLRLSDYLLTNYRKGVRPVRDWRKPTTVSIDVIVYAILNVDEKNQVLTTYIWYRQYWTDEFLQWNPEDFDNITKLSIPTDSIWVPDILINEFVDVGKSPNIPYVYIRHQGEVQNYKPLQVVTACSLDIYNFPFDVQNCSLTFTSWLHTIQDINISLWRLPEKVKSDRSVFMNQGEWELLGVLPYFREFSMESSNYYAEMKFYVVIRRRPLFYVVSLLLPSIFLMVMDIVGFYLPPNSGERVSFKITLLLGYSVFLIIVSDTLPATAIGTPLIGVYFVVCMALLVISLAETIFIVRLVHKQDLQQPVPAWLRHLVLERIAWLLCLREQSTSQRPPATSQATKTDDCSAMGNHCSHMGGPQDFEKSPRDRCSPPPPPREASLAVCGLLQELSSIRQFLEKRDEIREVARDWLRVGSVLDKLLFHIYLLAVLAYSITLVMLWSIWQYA

SMILES	outcome	AC50
c1ccc(N=Nc2ccccc2)cc1	inactive	–
CC(C)N(Cc1ccccc1)C(=O)C(C)(C)C	inactive	–
Nc1ccc(N=Nc2ccccc2)cc1	–	11.4 µM (active)
Brc1ccc(Oc2ccccc2)cc1	inactive	–
ClCCOCCCl	–	1.38 µM (active)
Cc1cccc(N)c1N	inactive	–

molecular target: human Constitutive Androstane Receptor (CAR), NR1I3 (gene 9970) (UniProt Q14994); experiment: NVS_NR_hCAR_Agonist: NovaScreen (NVS) Nuclear Receptor Binding Assay for human Constitutive Androstane Receptor Agonism (CAR) (AID 2283328)
Protocol: NVS_NR_hCAR_Agonist is a biochemical, single-readout assay that uses extracted gene-proteins in a cell-free assay. Measurements were taken 1 hour after chemical dosing in a 384-well plate.NVS_NR_hCAR_Agonist is one of one assay component(s) measured or calculated from the NVS_NR_hCAR_Agonist assay. It is designed to make measurements of fluorescent resonance energy transfer, a form of binding reporter, as detected with fluorescent resonance energy transfer signals by Time-Resolved Fluorescence Resonance Energy Transfer (TR-FRET) technology.Data from the assay component NVS_NR_hCAR_Agonist was analyzed into 1 assay endpoint. This assay endpoint, NVS_NR_hCAR_Agonist, was analyzed in the positive analysis fitting direction relative to DMSO as the negative control and baseline of activity. Using a type of binding reporter, gain-of-signal activity can be used to understand changes in the binding as they relate to the gene NR1I3. Furthermore, this assay endpoint can be referred to as a primary readout, because the performed assay has only produced 1 assay endpoint. To generalize the intended target to other relatable targets, this assay endpoint is annotated to the nuclear receptor intended target family, where the subfamily is non-steroidal.
Binding assays used specific radioligands (tritiated, iodinated) with non-radioactive competitive displacement ligands in agonist or antagonist protocols (as indicated) and various reference compounds and inhibitors to titrate specific binding to receptors and transporters. Most enzyme assays (CYPs, kinases, phosphatases, proteases, HDACs) used recombinant protein and specific substrates (fluorescence mostly, some colorimetric and radioactive) and inhibitors, followed by a biochemical separation of substrate and product. All assays for the biochemical HTS were initially run in duplicate at a single concentration (10 uM for CYP450 assays and 25 uM for all others). Assay-chemical combinations meeting a pre-defined threshold (e.g., 30% inhibition and other criteria defined below) were then run in singleton concentration-response format with maximum concentration of 20 uM for CYPs and 50 uM for all others. Each assay was run with positive and negative controls, and concurrent controls on every plate. The follow-up (secondary) screen tested active chemical-pairs in concentration series, as well as a few additional assays not tested in the primary screen, some selected negative inactives, and several cases re-run in the concentration series for confirmatory purposes.

Sequence of human Constitutive Androstane Receptor (CAR), NR1I3 (gene 9970) (Q14994 whole entry, looked up): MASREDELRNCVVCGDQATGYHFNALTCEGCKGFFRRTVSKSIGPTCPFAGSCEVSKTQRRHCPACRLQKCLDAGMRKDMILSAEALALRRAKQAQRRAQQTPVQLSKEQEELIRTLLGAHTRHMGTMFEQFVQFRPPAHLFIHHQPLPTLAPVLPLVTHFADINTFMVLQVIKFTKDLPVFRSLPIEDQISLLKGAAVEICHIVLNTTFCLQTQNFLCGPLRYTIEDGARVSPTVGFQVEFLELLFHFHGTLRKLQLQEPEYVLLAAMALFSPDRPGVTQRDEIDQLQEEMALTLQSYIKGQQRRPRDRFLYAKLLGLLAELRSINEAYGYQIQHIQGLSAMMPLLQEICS

SMILES	outcome
CC(C)(C)OOC(C)(C)CCC(C)(C)OOC(C)(C)C	inactive
Cc1cc(N=Nc2ccccc2C)ccc1N	inactive
CCCSC(=O)N(CCC)CCC	inactive
Nc1ccc(N=Nc2ccccc2)cc1	inactive
c1ccc2c(c1)-c1cccc3cccc-2c13	inactive

molecular target: human Peripheral-type Benzodiazepine Receptor (PBR), TSPO (gene 706) (UniProt P30536); experiment: NVS_MP_hPBR: NovaScreen (NVS) Membrane Protein Assay for human Peripheral-type Benzodiazepine Receptor (PBR) (AID 2283331);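 note: hits reduce radioligand binding relative to DMSO baseline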
Summary of the method: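 Using human colon-derived membranes, this one-endpoint binding test reads radioligand loss by scintillation after 1 h. Screening started at 25 uM in duplicate, with positive and negative controls on every plate, and actives moved to dose series.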

Sequence of human Peripheral-type Benzodiazepine Receptor (PBR), TSPO (gene 706) (P30536 whole entry, looked up): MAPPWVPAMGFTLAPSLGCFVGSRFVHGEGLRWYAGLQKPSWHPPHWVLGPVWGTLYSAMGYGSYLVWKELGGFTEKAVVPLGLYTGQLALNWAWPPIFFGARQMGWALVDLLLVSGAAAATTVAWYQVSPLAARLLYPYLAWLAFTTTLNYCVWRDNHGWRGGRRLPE

SMILES	AC50	outcome
Cc1cc(N=Nc2ccccc2C)ccc1N	36.2 µM (active)	–
Cc1ccc(N=C=O)cc1N=C=O	4.24 µM (active)	–
CC(C)COC(=O)c1ccccc1C(=O)OCC(C)C	–	inactive
O=C(Nc1ccccc1)c1ccccc1I	1.46 µM (active)	–
CN(C)c1ccc(C(=O)c2ccc(N(C)C)cc2)cc1	10.2 µM (active)	–
